Reference: PubChem BioAssay (NCATS)
Inconclusive results are not listed. Active and inactive are the calls of the source. Unless noted, calls follow the shape of the dose curve; as a rule, active = well fitted curve in the direction sought with a large enough effect; inconclusive = small, poorly fitted or top-dose-only effect, or another doubt; inactive = no such curve, though single readings can be large; an effect the other way counts as inactive or inconclusive.

What was measured:
[1] = biological target: Lysosomal acid glucosylceramidase (Homo sapiens) (UniProt P04062); assay: Glucocerebrosidase-p2 (AID 348; in the data active = potency below about 10 µM; also: potency is read from the fitted curve at half-maximal effect); details: purified GBA, blue fluorogenic substrate, 40 min
Chain of Lysosomal acid glucosylceramidase (Homo sapiens) (P04062 whole entry, looked up): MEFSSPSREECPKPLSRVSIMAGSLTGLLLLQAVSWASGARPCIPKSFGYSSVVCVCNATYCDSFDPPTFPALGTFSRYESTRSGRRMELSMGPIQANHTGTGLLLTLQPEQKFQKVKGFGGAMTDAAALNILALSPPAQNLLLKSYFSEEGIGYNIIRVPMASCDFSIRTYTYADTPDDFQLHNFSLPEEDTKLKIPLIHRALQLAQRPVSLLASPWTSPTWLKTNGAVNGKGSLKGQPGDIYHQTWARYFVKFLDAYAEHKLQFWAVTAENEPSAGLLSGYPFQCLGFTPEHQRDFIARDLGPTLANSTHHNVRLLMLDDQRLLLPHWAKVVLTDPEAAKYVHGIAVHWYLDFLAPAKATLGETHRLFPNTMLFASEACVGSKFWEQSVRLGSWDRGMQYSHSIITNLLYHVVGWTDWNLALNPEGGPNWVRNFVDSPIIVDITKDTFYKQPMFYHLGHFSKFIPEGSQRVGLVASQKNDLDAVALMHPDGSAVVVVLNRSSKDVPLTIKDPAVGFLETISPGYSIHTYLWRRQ
How it was run: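 Compounds titrated from 0.6 nM upwards against 0.2 nM enzyme in pH 5.9 citric acid/KH2PO4, taurocholate, tween-20; blue fluorogenic substrate 80 uM, 40 min room temperature, stopped and read Ex 365/Em 440 for AC50.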

[2] = AP1 Signaling Pathway (AID 357; active = well fitted curve in either direction with a large enough effect, not every such curve was filed as active;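 also: ME-180 reporter cells stimulated with EGF at its EC50 level; % is scaled to controls: 0 for no effect and ±100 for the full control effect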); details: ME-180 AP-1-bla reporter, EGF-induced, beta-lactamase ratio, 5 h; at 7.69 µM (top of the series) unless noted
How it was run: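 Beta-lactamase reporter under AP-1 response element, ME-180 background. Stimulus: EC50 EGF. Compound exposure 5 h, 37 °C. Detection: CCF4, 2.5 h RT, 460/530 nm. Values: AC50 from titration.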

[3] = NFAT Signaling Pathway (AID 444; active = well fitted curve in either direction with a large enough effect, not every such curve was filed as active;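 also: carbachol stimulus at about its EC50 of 1 µM final; % is scaled to controls: 0 for no effect and ±100 for the full control effect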); details: Jurkat NFAT-bla M1, carbachol, beta-lactamase ratio, 5 h; at 7.69 µM (top of the series) unless noted
How it was run: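 Jurkat cells with NFAT-driven β-lactamase reporter and co-expressed M1 receptor, stimulated with carbachol (final 1 uM, ~EC50), compound titration, 5 h at 37 °C. CCF4 loaded 1 h at RT; 460/530 nm ratio gave %activity and AC50.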

[4] = biological target: Glucocorticoid receptor (Homo sapiens) (UniProt P04150); assay: GR-GFP Redistribution (AID 450;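 active = compounds whose dose series gives a full or clear partial fitted curve of increased nuclear translocation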; also: potency is read from the fitted curve at half-maximal effect); details: U2OS GR-GFP nuclear translocation, laser cytometry, 2 h
Chain of Glucocorticoid receptor (Homo sapiens) (P04150 whole entry, looked up, the tested form may be a part): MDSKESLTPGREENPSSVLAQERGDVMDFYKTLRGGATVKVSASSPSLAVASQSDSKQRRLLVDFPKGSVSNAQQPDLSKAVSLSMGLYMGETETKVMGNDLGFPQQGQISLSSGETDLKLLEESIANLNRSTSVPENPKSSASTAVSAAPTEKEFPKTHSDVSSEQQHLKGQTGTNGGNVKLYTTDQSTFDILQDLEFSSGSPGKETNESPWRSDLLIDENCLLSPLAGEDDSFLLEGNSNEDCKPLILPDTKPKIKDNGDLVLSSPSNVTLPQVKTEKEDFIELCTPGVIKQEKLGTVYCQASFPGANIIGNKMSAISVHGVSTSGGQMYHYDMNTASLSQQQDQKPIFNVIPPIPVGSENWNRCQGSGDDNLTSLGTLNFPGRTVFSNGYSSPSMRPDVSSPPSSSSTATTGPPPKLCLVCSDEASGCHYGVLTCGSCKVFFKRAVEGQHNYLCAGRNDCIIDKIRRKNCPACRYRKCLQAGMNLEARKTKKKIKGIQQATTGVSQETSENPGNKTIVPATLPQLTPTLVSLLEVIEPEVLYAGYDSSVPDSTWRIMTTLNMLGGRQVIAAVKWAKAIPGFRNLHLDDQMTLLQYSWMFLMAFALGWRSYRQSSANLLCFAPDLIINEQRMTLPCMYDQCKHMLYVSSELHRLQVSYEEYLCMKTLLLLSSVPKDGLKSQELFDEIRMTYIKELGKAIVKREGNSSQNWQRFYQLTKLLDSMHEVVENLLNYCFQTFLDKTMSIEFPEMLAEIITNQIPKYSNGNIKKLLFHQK

[5] = biological target: Glucocorticoid receptor (Homo sapiens) (UniProt P04150); assay: GR-EFC Redistribution (AID 451; calls by dose curve; also: potency is read from the fitted curve at half-maximal effect); details: CHO-K1 GR-EFC translocation, beta-gal luminescence, 2 h
How it was run: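 CHO-K1 cells expressing nuclear EA and GR-ED fragments of b-gal; compounds titrated up to 46 uM final, 2 h at 37 C. GR nuclear translocation read as complemented b-gal luminescence after 1 h RT detection.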

[6] = biological target: Mitogen-activated protein kinase 10 (Mus musculus) (UniProt Q61831); assay: JNK3 AlphaScreen Assay (AID 530; active = well fitted curve in either direction with a large enough effect, not every such curve was filed as active;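 also: kinase came from lysate of stimulated human HepG2 cells; signal reports phosphorylation of biotinylated GST-cJun 1-79 at Ser73 with 10 µM ATP; % is scaled to controls: 0 for no effect and ±100 for the full control effect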)
How it was run: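 Pre-activated (IL-1β/TNFα) JNK3 in HepG2 lysates phosphorylates biotin-GST-cJun(1-79), 10 uM ATP; anti-phospho-cJun(Ser73) AlphaScreen read at room temperature, pH 7.6 Tris buffer. Compounds pre-incubated 15 min as titrations.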

[7] = biological target: 3',5'-cyclic-AMP phosphodiesterase 4B (Homo sapiens) (UniProt Q07343); assay: qHTS Assay for Inhibitors of PDE-IV (AID 607; active = well fitted activation curve with a large enough effect in the main read-out, with a control signal flat, not every such curve was filed as active; also: % of control where 0% means no effect)
Chain of 3',5'-cyclic-AMP phosphodiesterase 4B (Homo sapiens) (Q07343 whole entry, looked up): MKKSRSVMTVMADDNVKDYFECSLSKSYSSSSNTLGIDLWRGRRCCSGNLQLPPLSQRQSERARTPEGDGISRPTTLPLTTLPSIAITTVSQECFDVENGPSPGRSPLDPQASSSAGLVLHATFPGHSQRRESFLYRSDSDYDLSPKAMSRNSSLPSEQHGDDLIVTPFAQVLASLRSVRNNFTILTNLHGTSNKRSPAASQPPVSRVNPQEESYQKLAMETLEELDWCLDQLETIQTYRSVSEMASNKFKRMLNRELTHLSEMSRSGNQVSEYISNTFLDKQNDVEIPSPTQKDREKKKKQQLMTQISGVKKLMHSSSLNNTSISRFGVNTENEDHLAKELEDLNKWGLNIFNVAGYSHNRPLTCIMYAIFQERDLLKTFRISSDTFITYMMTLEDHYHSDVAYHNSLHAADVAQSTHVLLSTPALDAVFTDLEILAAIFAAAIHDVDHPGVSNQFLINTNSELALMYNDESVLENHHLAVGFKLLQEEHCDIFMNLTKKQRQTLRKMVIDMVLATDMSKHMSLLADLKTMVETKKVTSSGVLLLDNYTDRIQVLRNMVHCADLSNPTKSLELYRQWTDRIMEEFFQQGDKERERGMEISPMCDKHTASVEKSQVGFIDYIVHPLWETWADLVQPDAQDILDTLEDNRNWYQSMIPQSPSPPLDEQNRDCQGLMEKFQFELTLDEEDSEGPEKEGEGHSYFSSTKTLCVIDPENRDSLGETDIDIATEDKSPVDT
How it was run: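 Cell-based read-out of cAMP via a modified cyclic nucleotide-gated channel and membrane potential dye (535/590 nm) in HEK293 cells expressing PDE4 endogenously. Compounds tested up to 22.9 uM final; 100 uM RO 20-1724 reference.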

[8] = qHTS Assay for Lipid Storage Modulators (AID 1519; calls by dose curve); details: Drosophila S3 cells, BODIPY lipid droplet/cell ratio, laser cytometry, cells loaded with oleic acid; for activity change, negative = inhibition: at 57.5 µM (top of the series)
How it was run: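 Cells seeded at 5,000 per well were treated with compounds over a concentration series and loaded with oleic acid (400 uM, as added). Lipid droplet fluorescence (488 nm excitation, 500-530 nm channel) was read by laser-scanning cytometry and normalized to 20 uM Triacsin C.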

[9] = biological target: Dual specificity protein kinase CLK4 (Homo sapiens) (UniProt Q9HAZ1); assay: qHTS Assay for Inhibitors of CDC-like Kinase 4 (Kinase-Glo Assay) (AID 1770); also: nearly all actives have a fitted effect of over 65% in size; also: potency is read from the fitted curve at half-maximal effect
Chain of Dual specificity protein kinase CLK4 (Homo sapiens) (Q9HAZ1 whole entry, looked up): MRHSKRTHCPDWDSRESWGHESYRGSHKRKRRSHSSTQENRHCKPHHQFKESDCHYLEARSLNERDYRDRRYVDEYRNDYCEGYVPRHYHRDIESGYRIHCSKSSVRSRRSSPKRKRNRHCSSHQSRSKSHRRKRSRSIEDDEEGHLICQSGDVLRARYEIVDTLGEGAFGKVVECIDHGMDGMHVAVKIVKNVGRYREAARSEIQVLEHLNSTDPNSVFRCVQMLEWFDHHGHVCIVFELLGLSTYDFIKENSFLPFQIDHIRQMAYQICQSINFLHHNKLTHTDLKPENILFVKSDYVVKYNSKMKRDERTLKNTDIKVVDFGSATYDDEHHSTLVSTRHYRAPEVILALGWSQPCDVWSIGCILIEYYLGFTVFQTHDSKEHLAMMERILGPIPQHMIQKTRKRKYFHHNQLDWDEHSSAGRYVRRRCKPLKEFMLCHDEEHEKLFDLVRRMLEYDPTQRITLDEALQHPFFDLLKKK
How it was run: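 Clk4 25 nM, RS peptide 100 uM, ATP 1 uM, pH 7.5 Tris, 10 mM MgCl2, 2.5 mM DTT; 4.5 h RT; ATP depletion read by Kinase-Glo luminescence.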

[10] = biological target: Dual specificity protein kinase CLK4 (Homo sapiens) (UniProt Q9HAZ1); assay: qHTS Assay for Inhibitors of CDC-like Kinase 4 (ADP-Glo Assay) (AID 1771); also: nearly all actives have a fitted effect of over 70% in size; also: potency is read from the fitted curve at half-maximal effect
How it was run: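 25 nM Clk4 with 100 uM RS repeat peptide and 1 uM ATP (final) in buffer with 2 mM MgCl2, 0.5 mM EGTA, 2.5 mM DTT, 0.01% Triton X-100; 1 h at room temperature; ADP-Glo luminescence for ADP formed.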

[11] = biological target: Ubiquitin carboxyl-terminal hydrolase 1 (Homo sapiens) (UniProt O94782); assay: Inhibitors of USP1/UAF1: Pilot qHTS (AID 504865);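 also: rhodamine fluorescence freed from ubiquitin-rhodamine substrate followed over time; top concentration of the series differs between compounds; % is scaled to controls: 0 for no effect and ±100 for the full control effect; nearly all actives have a fitted effect of over 35% in size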
Chain of Ubiquitin carboxyl-terminal hydrolase 1 (Homo sapiens) (O94782 whole entry, looked up): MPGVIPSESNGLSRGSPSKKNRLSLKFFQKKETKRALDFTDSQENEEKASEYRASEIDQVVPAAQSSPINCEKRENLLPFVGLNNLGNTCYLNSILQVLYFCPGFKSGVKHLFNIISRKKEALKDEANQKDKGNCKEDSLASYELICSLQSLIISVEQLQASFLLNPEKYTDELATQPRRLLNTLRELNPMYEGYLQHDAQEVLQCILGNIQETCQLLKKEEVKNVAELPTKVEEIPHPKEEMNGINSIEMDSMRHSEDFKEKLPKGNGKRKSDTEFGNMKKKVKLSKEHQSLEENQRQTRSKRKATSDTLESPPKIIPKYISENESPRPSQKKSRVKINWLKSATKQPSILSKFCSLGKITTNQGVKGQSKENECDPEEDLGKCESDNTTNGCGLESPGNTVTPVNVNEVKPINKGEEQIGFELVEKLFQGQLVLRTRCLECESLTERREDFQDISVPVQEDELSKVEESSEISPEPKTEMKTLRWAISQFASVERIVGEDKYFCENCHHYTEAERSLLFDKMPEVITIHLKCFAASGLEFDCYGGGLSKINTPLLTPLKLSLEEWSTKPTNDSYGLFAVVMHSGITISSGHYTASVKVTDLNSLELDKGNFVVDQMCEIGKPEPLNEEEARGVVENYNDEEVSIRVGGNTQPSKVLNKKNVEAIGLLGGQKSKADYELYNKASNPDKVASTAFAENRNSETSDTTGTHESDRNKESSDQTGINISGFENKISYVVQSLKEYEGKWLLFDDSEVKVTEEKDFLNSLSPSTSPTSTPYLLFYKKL
How it was run: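 Enzyme-free wells gave the negative control, while test wells held 1nM USP1/UAF1 preincubated with compound for 15 min at room temperature. Ub-Rho at 150nM final started the reaction, and fluorescence at 480/540 nm was recorded kinetically.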

[12] = Stat Signaling Pathway (AID 446; active = well fitted curve in either direction with a large enough effect, not every such curve was filed as active;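 also: ME-180 cervical cancer cells given 40 pM IL-6 alongside compound; SIE-controlled beta-lactamase reporter measured as 460/530 nm FRET emission ratio; % is scaled to controls: 0 for no effect and ±100 for the full control effect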); details: ME-180 SIE beta-lactamase reporter, IL-6 stimulated, 5 h; at 7.69 µM (top of the series) unless noted
How it was run: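 Reporter line: ME-180 cervical carcinoma, SIE-beta-lactamase. Treatment: compound with 40 pM IL-6, 5 hrs, 37 C, in low-serum OPTI-MEM with 10 mM HEPES pH 7.3. Detection: 460/530 nm fluorescence.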

[13] = qHTS Assay for Identification of Small Molecule Agonists for Hypoxia Response Element Signaling Pathway (AID 914; active = well fitted activation curve with a large enough effect in the signal ratio, with a control signal flat, not every such curve was filed as active; the % refers to the signal ratio; also: potency is read from the fitted curve at half-maximal effect; as to activation: % of control where 0% means no effect); details: ME-180 (cervical carcinoma) HRE-bla reporter, beta-lactamase ratio, CoCl2, 17 h; activation: stronger effect = higher value
How it was run: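 HRE-bla ME-180 cells with beta-lactamase reporter under hypoxia response element, compounds with EC50 CoCl2 for 17 hours at 37 C. CCF4 substrate, 460nm/530nm emission ratio gave %Activity; AC50 from titration series.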

[14] = biological target: Dual specificity protein kinase CLK4 (Homo sapiens) (UniProt Q9HAZ1); assay: qHTS Assay for Inhibitors of CDC-like Kinase 4 (ADP-FP Assay) (AID 1795);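 also: recombinant human CLK4 phosphorylating RS repeat peptide at 1 µM ATP; % is scaled to controls: 0 for no effect and ±100 for the full control effect; nearly all actives have a fitted effect of over 60% in size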
How it was run: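 Kinase activity was followed as ADP output, converted from fluorescence polarization with a calibration curve. Reactions ran one hour at low ATP (1 uM) with RS peptide substrate.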

[15] = biological target: Cytochrome P450 1A2 (Homo sapiens) (UniProt P05177); assay: p450-cyp1a2 (AID 410; calls by dose curve; also: potency is read from the fitted curve at half-maximal effect;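 as to activity change, negative = inhibition: -100% = full effect of reference inhibitor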)
Chain of Cytochrome P450 1A2 (Homo sapiens) (P05177 whole entry, looked up): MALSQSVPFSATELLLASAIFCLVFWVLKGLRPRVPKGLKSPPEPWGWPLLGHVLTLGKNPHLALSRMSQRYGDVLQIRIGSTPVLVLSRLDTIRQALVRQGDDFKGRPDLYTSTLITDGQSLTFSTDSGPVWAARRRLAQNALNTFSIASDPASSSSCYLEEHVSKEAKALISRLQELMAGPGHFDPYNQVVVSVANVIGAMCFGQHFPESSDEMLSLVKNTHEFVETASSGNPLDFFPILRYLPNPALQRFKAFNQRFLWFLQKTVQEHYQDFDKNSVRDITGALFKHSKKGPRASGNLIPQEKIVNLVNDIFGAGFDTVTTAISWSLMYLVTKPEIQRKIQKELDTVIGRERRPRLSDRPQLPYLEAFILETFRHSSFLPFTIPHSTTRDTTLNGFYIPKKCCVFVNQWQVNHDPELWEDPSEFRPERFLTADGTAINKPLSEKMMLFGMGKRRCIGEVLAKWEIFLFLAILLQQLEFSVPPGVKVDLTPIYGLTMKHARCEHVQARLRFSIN
How it was run: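 20nM CYP1A2 with 100uM Luciferin-ME (at Km) in 100mM KPO4; compound preincubated 10 min, NADPH regeneration added, 60 min at room temperature. Luciferin quantified by luminescence after detection reagent; normalized to 57 uM furafylline.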

[16] = biological target: Cytochrome P450 3A4 (Homo sapiens) (UniProt P08684); assay: qHTS Assay for Activators of Cytochrome P450 3A4 (AID 885); also: nearly all actives have a fitted effect of over 65% in size
Chain of Cytochrome P450 3A4 (Homo sapiens) (P08684 whole entry, looked up): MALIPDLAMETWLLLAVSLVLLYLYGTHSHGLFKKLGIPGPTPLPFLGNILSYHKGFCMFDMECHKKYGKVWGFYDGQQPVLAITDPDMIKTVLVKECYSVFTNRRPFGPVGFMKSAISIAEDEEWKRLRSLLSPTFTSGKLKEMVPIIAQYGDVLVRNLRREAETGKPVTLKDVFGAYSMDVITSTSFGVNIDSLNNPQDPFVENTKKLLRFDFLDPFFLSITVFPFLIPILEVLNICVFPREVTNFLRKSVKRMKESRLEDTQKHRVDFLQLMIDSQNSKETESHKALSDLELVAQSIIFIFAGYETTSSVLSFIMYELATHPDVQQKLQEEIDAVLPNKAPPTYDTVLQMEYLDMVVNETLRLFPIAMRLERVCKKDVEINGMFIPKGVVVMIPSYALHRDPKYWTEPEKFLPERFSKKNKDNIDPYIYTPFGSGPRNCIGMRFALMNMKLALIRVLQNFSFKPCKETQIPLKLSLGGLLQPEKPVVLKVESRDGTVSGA
How it was run: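 Signal was normalized against complete inhibition by 57 uM ketoconazole. The reaction used 20nM CYP3A4 with 25uM Luciferin-PPXE, 10-min compound preincubation and a 60-min NADPH-supported step at RT.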

[17] = biological target: Cytochrome P450 3A4 (Homo sapiens) (UniProt P08684); assay: qHTS Assay for Inhibitors and Substrates of Cytochrome P450 3A4 (AID 884); also: potency is read from the fitted curve at half-maximal effect; nearly all actives have a fitted effect of over 50% in size
How it was run: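 20 nM human CYP3A4 with 25 uM Luciferin-PPXE (at KM) in 200 mM KPO4, preincubated 10 min with compound; NADPH regeneration started a 60 min RT reaction. Luciferin detected by luminescence, normalized to 57 uM ketoconazole as full inhibition.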

[18] = measured here: cell count channel max response
[19] = measured here: lipid channel max response

| Structure (SMILES) | Potency [1] | activity change, negative = inhibition [2] | activity change, negative = inhibition [3] | Potency [4] | Potency [5] | Potency [6] | Potency [7] | activity change, negative = inhibition [8] | max response [8, 18] | max response [8, 19] | Potency [9] | Potency [10] | Potency [11] | activity, negative = inhibition [12] | activation [13] | Potency [14] | Potency [15] | Potency [16] | Potency [13] | Potency [17] |
| --- | --- | --- | --- | --- | --- | --- | --- | --- | --- | --- | --- | --- | --- | --- | --- | --- | --- | --- | --- | --- |
| N#Cc1cccc(-c2ccc3ncnc(NCCN4CCOCC4)c3c2)c1 | > 11.4 µM (inactive) | 1.43% (inactive) | 19.4% (inactive) | > 46 µM (inactive) | > 46 µM (inactive) | inactive | inactive | 4.75% (inactive) | 5.88% | 7.51% | 12.6 µM (active) | 8.91 µM (active) | inactive | – | – | – | – | – | – | – |
| FC(F)(F)c1ccccc1-c1ccc2ncnc(NCCN3CCOCC3)c2c1 | 8.84 µM (active) | – | 10.2% (inactive) | > 46 µM (inactive) | > 46 µM (inactive) | inactive | – | -5.53% (inactive) | 3.86% | -2.12% | inactive | – | inactive | -13.9% (inactive) | -0.346% (inactive) | inactive | – | – | – | – |
| CN1CCN(c2ncc3nc(-c4cccs4)c(=O)n(Cc4cccs4)c3n2)CC1 | > 11.4 µM (inactive) | – | – | – | > 46 µM (inactive) | – | inactive | -5.19% (inactive) | 2.92% | -4.19% | inactive | – | inactive | – | – | inactive | 15.8 µM (active) | inactive | – | – |
| CN1CCN(c2ncc3nc(-c4cc(F)cc(F)c4)c(=O)n(CCC#N)c3n2)CC1 | > 11.4 µM (inactive) | – | – | > 9.22 µM (inactive) | > 46 µM (inactive) | inactive | inactive | 1.36% (inactive) | 25.2% | 26.1% | inactive | – | inactive | – | – | inactive | 15.8 µM (active) | inactive | 3.16 µM (active) | – |
| COc1cccc(-c2ccc3ncnc(NCCN4CCOCC4)c3c2)c1 | – | -12.4% (inactive) | – | > 46 µM (inactive) | > 46 µM (inactive) | inactive | – | -1.99% (inactive) | -14.3% | -15.9% | 1.78 µM (active) | – | inactive | -15.6% (inactive) | -14.8% (inactive) | – | – | – | – | – |
| COCCn1c(=O)c(C)nc2cnc(Oc3cccc(Cl)c3)nc21 | > 11.4 µM (inactive) | -12% (inactive) | 10.5% (inactive) | > 9.22 µM (inactive) | > 46 µM (inactive) | inactive | – | 4.18% (inactive) | 15.1% | 17.8% | inactive | inactive | inactive | -4.78% (inactive) | – | – | 12.6 µM (active) | inactive | – | – |
| COc1cccc(Cn2c(=O)c(-c3cc(F)cc(F)c3)nc3cnc(N4CCNCC4)nc32)c1 | > 11.4 µM (inactive) | 117% [activator] (active) | 225% [activator] (active) | > 9.22 µM (inactive) | > 46 µM (inactive) | – | inactive | -13.2% (inactive) | -15.6% | -28.1% | inactive | inactive | – | – | – | – | inactive | inactive | – | – |
| COc1ccc(CNc2ncnc3ccc(-c4ccc(C(=O)N(C)C)cc4)cc23)c(OC)c1 | > 11.4 µM (inactive) | -13.6% (inactive) | 28.3% (inactive) | > 46 µM (inactive) | > 46 µM (inactive) | inactive | – | 1.13% (inactive) | 11.2% | 9.92% | inactive | – | inactive | -9.48% (inactive) | – | inactive | – | inactive | – | 2.51 µM (active) |
| COCCn1c(=O)c(CCc2ccccc2)nc2cnc(Oc3ccc(OC)cc3)nc21 | > 11.4 µM (inactive) | -14.8% (inactive) | 2.36% (inactive) | > 9.22 µM (inactive) | > 46 µM (inactive) | inactive | inactive | -2.61% (inactive) | 5.1% | 2.19% | inactive | – | inactive | -17% (inactive) | – | inactive | 15.8 µM (active) | inactive | – | 3.16 µM (active) |
| COCCn1c(=O)c(-c2ccccc2)nc2cnc(N3CCN(C)CC3)nc21 | > 11.4 µM (inactive) | -12.6% (inactive) | 7.66% (inactive) | > 9.22 µM (inactive) | > 46 µM (inactive) | inactive | inactive | 3.96% (inactive) | 11.4% | 16.1% | inactive | – | inactive | -8.44% (inactive) | – | inactive | – | – | – | – |
| O=c1c(-c2cccs2)nc2cnc(N3CCNCC3)nc2n1C1CC1 | > 11.4 µM (inactive) | 5.15% (inactive) | 0.706% (inactive) | > 9.22 µM (inactive) | > 46 µM (inactive) | inactive | inactive | 1.95% (inactive) | 1.24% | -0.825% | inactive | – | inactive | 14.5% (inactive) | – | inactive | 2 µM (active) | inactive | – | – |
| COCCn1c(=O)c(C)nc2cnc(Nc3cccc(OC)c3)nc21 | > 11.4 µM (inactive) | 7.44% (inactive) | 5.07% (inactive) | > 9.22 µM (inactive) | > 46 µM (inactive) | inactive | inactive | -6.39% (inactive) | -14.8% | -22.1% | 15.8 µM (active) | 25.1 µM (active) | inactive | -7.83% (inactive) | – | – | 1 µM (active) | inactive | – | – |
| CN(C)Cc1ccccc1-c1cc(NCc2cccs2)ncn1 | > 11.4 µM (inactive) | 9.46% (inactive) | – | > 46 µM (inactive) | > 46 µM (inactive) | inactive | inactive | 3.12% (inactive) | 23.4% | 25.3% | inactive | – | inactive | 1.42% (inactive) | – | inactive | 25.1 µM (active) | inactive | – | – |
